M1 antag: blocks human M1 muscarinic receptor. inhibition, % at 3 µM. CHO-K1 hM1, Fluo-8 calcium fluorescence, ACh EC80 antagonist. AID 588852. 360,000 compounds, 1.3% hits. P11229;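 active = percent inhibition above its own plate's cutoff, namely the mean of that plate's compound wells plus 3 SD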;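 note: peak over basal fluorescence ratio during 140 s after agonist addition; 0% = ACh EC80 plus DMSO and 100% = DMSO alone without agonist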
Target sequence (P11229 whole entry, looked up): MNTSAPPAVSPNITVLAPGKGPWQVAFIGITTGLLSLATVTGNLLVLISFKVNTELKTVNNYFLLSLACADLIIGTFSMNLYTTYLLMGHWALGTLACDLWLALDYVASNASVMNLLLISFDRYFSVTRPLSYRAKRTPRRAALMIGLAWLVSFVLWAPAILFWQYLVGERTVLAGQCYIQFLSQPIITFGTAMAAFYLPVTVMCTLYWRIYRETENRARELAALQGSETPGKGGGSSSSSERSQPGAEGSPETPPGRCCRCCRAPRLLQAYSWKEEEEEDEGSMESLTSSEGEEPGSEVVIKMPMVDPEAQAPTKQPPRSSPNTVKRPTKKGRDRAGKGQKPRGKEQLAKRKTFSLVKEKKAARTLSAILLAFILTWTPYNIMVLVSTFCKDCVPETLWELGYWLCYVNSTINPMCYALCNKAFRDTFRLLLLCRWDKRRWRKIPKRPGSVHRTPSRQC
CHO-K1 Ca ag: M1 agonist counterscreen hit in parental CHO-K1 cells; Fluo-8 calcium fluorescence; scaled to maximal ATP response, vehicle zero; activation, % at 3 µM; 360,000 compounds, 0.48% hits; in the data active = activation above about 15%;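 note: untransfected CHO-K1 host cells lacking M1 receptor as counterscreen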
M1 ag: human M1 muscarinic receptor agonism. 360,000 compounds, 0.33% hits. CHO-K1 hM1, Fluo-8 calcium fluorescence, agonist mode; 0% DMSO, 100% acetylcholine EC100. activation, % at 3 µM. P11229;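 active = activation above the run's mean compound activation plus 3 SD, cut at about 16% in these data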;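 note: peak over basal fluorescence ratio within a 140 s kinetic read after compound addition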
CHO-K1 Ca PAM: M1 PAM counterscreen hit in parental CHO-K1 cells | ATP EC20, Fluo-8 calcium fluorescence; 0% at ATP EC20, 100% at ATP max | AID 602247 | activation, % at 3 µM | 360,000 compounds, 0.02% hits;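 active = activation above the run cutoff, the mean activation of all test compounds plus 3 SD, cut at about 40% in these data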;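 note: peak over basal fluorescence ratio in a 140 s read after ATP addition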
CHO-K1 Ca antag: M1 antagonist counterscreen hit in parental CHO-K1 cells. inhibition, % at 3 µM. ATP-induced calcium, Fluo-8 fluorescence. 360,000 compounds, 0.6% hits;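 active = inhibition above a per-plate cutoff, the plate's mean sample inhibition plus 3 SD, cut at about 24% in these data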;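 note: 0% = DMSO plus EC80 ATP and 100% = DMSO alone without ATP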
M1 PAM: potentiates human M1 receptor response to acetylcholine | activation, % at 3 µM | P11229 | AID 588819 | 360,000 compounds, 0.088% hits | CHO-K1 hM1, Fluo-8 calcium fluorescence, ACh EC20; 0% = ACh EC20, 100% = maximal ACh; in the data active = activation above about 19%, passing the limit was not always enough
Starred values were filed as active, the others as inactive; nt = not tested or not shown. Hits are enriched below; roughly 2.3% of the tested compounds scored in any of these assays.

SMILES	M1 antag	CHO-K1 Ca ag	M1 ag	CHO-K1 Ca PAM	CHO-K1 Ca antag	M1 PAM
CNC(=O)CSc1nnc(-c2ccco2)n1-c1ccccc1OC	-25	0	4	11	-9	25*
COc1cc(/C=N/NS(=O)(=O)c2ccccc2)c(OC)c(OC)c1	-13	16*	-4	11	-4	7
Cc1ccc(NC(=O)COC(=O)c2c[nH]c3ccccc23)cc1C	6	5	-2	0	2	-4
Cc1ccc(NC(=O)CSc2nnc(-c3cccnc3)s2)cc1	-5	2	-6	26	-6	6
COc1cccc(CNc2ccc(C)c(Cl)c2)c1	-11	17*	-11	5	1	7
CN1C(=O)[C@@H]2[C@H](C1=O)[C@@H]1C(=O)Nc3ccccc3C(=O)N1[C@@H]2c1cccc(Br)c1	1	0	-7	-1	-5	0
Cc1ccc(-c2c[n+](CC(=O)OCc3ccccc3)c3n2CCC3)cc1	6	0	-8	-1	3	-9
Cc1ccc(S(=O)(=O)Nc2ccc3c(c2)nc(CCN2CCCCC2)n3C)cc1	15	0	-7	-2	5	-11
COc1cccc(OC)c1C(=O)Nc1ccc2c(c1)Cc1ccccc1-2	1	0	-3	10	-8	1
S=C(NCCNC(=S)Nc1ccccc1Cl)Nc1ccccc1Cl	10	16*	4	-4	-10	-9
CCOC(=O)N1CCN(c2c(-c3ccc(C(C)C)cc3)c(=O)c2=O)CC1	6	-1	-1	-7	26*	5
CCCC(O)(c1ccccc1)C(CN1CCOCC1)c1ccccc1 (centres undefined)	-16	0	-4	13	-27	11
COc1ccc(N(CCC(=O)Nc2ccccc2F)S(=O)(=O)c2ccc(C)cc2C)cc1	-2	0	-3	5	-4	3
COc1ccccc1-n1c(O)c(C=NCc2ccccn2)c2ccccc2c1=O	-10	18*	2	13	-2	8
CCN1CCN(S(=O)(=O)c2ccc(Cl)c(C(=O)N(C)Cc3ccco3)c2)CC1	-6	2	-3	15	-3	9
COc1ccc(OC)c(NC(=O)Nc2ccc(Cl)cc2)c1	5	1	-4	-12	8	-3
CCOc1ccc(-c2cc(C(=O)NCc3ccc(C(F)(F)F)cc3)[nH]n2)c(C)c1	2	0	-3	-8	0	-3
COc1ccc(/C=N/n2nnnc2N)c(OC)c1	38*	0	-8	2	8	-8
O=C(CNC(=O)c1ccccc1)OC1CCCCC1	-11	0	-5	16	-8	11
NC(=O)c1nsc(C(=O)N(c2ccccc2F)C(C(=O)NCc2ccccc2)c2ccc(O)cc2)c1N (centres undefined)	39*	7	1	-24	7	-23
CCC(=O)Oc1ccc(NC(=O)c2ccco2)cc1	-8	1	-2	0	-14	7
COc1cccc(C(=O)C2CCCN(Cc3cn(CC(N)=O)c4ccccc34)C2)c1 (centres undefined)	0	0	-13	-11	32*	-3
CC(CN1CCCCC1)OC(=O)c1cccc(F)c1 (centres undefined)	-14	0	-7	17	-11	8
OCCNCc1c(OCc2ccc(Cl)cc2)ccc2ccccc12	27	24*	-6	-32	-4	-12
O=C(N/N=C/c1ccc2cccc(OCc3ccccc3)c2n1)c1ccc(Cl)cc1	34*	2	-1	-4	19	-10
SMILES	M1 antag	CHO-K1 Ca ag	M1 ag	CHO-K1 Ca PAM	CHO-K1 Ca antag	M1 PAM
c1ccc(Cn2c(NCc3ccco3)nc3ccccc32)cc1	16	1	-6	-3	25*	-12
CC12CCC(=O)C=C1CCC1C2C(O)CC2(C)C1CCC2(O)C(=O)COC(=O)CCC1CCCC1 (centres undefined)	41*	3	-11	10	0	-31
CC1CCCCC1NCC#CCOc1ccc(Cl)cc1 (centres undefined)	63*	2	-6	18	-12	-23
CC1CCN(C(=O)CNC(=O)c2ccc(Cl)cc2Cl)CC1	-23	0	1	-6	31*	22*
O=c1c2cn(Cc3ccc(F)cc3)c3ccccc3c-2nn1Cc1ccc(F)cc1	-7	0	-1	-6	-8	5
CCn1c(N2CCN(C(=S)NCC(C)C)CC2)nc2ccccc21	39*	7	-7	10	-12	-24
O=C(CCN1C(=O)/C(=C/c2ccccc2F)SC1=S)NCCCN1CCOCC1	1	19*	-7	1	5	1
COc1ccc(C(C(=O)NC2CCCC2)N(C(=O)c2ccoc2C)c2cc(C)cc(C)c2)cc1 (centres undefined)	-5	-1	-9	1	3	5
COc1cc(/C=N/n2nnnc2N)ccc1OCC(N)=O	6	0	0	12	14	-1
C[C@H](NC(=O)c1nc[nH]c1C(=O)NCCCCCN)C(=O)OCc1ccccc1	-5	1	-3	11	-6	9
CCCC(=O)OCC(=O)Nc1ccc([N+](=O)[O-])cc1C#N	-12	0	2	-16	26*	18
O=[N+]([O-])c1cccc(-c2ccn[nH]2)c1	-2	1	-2	2	-6	31*
COc1cc(Cl)ccc1OCc1cc(C(=O)N2CCN(C)C(=O)[C@@H]2C)no1	-8	1	-1	0	-10	3
COc1ccc(OCC(O)CN(C2CCCCC2)C2CCCCC2)cc1 (centres undefined)	-1	0	-3	-5	26*	6
Nc1ccc(-c2nc3ccc(C(=O)O)cc3s2)cc1	-2	0	-12	19	-2	12
S=C(Nc1cccc2ccccc12)NN1CCCCCC1	41*	0	-7	-11	0	-21
CCOC(=O)c1ccc(NC(=S)NC2CC(C)(C)NC(C)(C)C2)cc1	3	0	42*	21	-12	-16
CN(C)c1ccc2c(c1)OC(N)=C(C#N)C2c1cccc(F)c1 (centres undefined)	11	17*	4	11	8	-5
Cc1ccccc1NC(=O)CC1C(=O)Nc2ccccc2N1CC(=O)N(C)C1CCS(=O)(=O)C1 (centres undefined)	17	-1	-3	-12	1	-10
O=C(COc1ccccc1Cl)Nc1ccc(N2CCN(C(=O)c3ccccc3)CC2)cc1	5	0	-1	-1	0	2

Screens deposited in PubChem BioAssay by The Scripps Research Institute Molecular Screening Center.
